Experimental data from PubChem BioAssay AID651705 (Broad Institute, 2012).
About 620 (52%) of roughly 1,200 compounds were called active.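 The calls were made as follows: active = every separate test run was called active for a drop in luminescence, with AC50 within twice the top valid dose (actives reach about 71 µM in these data); inconclusive = the separate test runs disagree in their calls; inactive = all runs inactive, including signal change in the wrong direction.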 So high a share suggests a set chosen from earlier hits. These entries were drawn from the full list.

Test: AlphaScreen signal interference compounds, dose response, artefact control for ARNT-TACC3 interaction inhibitor project, biochemical, luminescence, cherry-pick (AID 651705)
Settings: His-ARNT PASB-GST AlphaScreen artifact counter-screen; series mostly up to 68 µM
In the case of `CCOC(=O)N1CCN(C(c2cccnc2)c2ccc3cccnc3c2O)CC1` (stereo unspecified), the AC50 is reported as 18 µM (active). For `C/C(=N\NC(=O)Cc1ccc(Cl)cc1)c1ccccn1`, the AC50 was 59.3 µM (active). In the case of `Oc1cccc(/C=N/Nc2ccc(Cl)nn2)c1O`, the AC50 is reported as 10.2 µM (active). With `O=C1c2cccc3cccc(c23)C(=O)N1CCCCCc1n[nH]c(=S)o1` the AC50 was “inactive”. With `O=S(=O)(N[C@@H]1CC[C@@H](CCn2cc(-c3ccccn3)nn2)O[C@@H]1CO)c1cccc(Cl)c1` the AC50 was 41.9 µM (active). With `Cn1c(-c2ccccc2)cnc1NC(=O)c1cc(-c2ccccc2)on1` the AC50 was 40.5 µM (active). For `O=C(Nc1cnc2ccccc2c1)c1cc(-c2ccccc2)on1`, the AC50 was “inactive”. With `C[C@@H]1CN([C@@H](C)CO)C(=O)c2cc(NS(=O)(=O)c3cccs3)ccc2O[C@H]1CN(C)CC1CCCCC1` the AC50 was “inactive”. With `O=C(NCCCn1ccnc1)c1cc(-c2ccccc2)on1` the AC50 was “inactive”. In the case of `COc1ccc(Cc2nnc(N/N=C/c3ccccc3O)[nH]c2=O)cc1OC`, the AC50 is reported as 6.44 µM (active). In the case of `O=C(CN1C(=O)C2C3C=CC(C3)C2C1=O)Nc1nc(-c2ccccn2)cs1` (stereo unspecified), the AC50 is reported as 47.6 µM (active). With `O=S(=O)(c1ccccc1)N1C[C@@H]2[C@H](c3ccccc31)[C@H](CO)N2Cc1ccccn1` the AC50 was 65.5 µM (active). With `Cn1c(=NC(=O)c2cnccn2)sc2ccccc21` the AC50 was “inactive”. With `Oc1c(CN2CCN(c3ccc(F)cc3)CC2)cc(Cl)c2cccnc12` the AC50 was 10.2 µM (active). In the case of `Cc1ccc(S(=O)(=O)n2oc(=O)c(C3CCCCC3)c2N)cc1`, the AC50 is reported as 42.3 µM (active). For `CCOC(=O)c1ccc(Nc2cc3ccccc3c(=O)[nH]2)cc1`, the AC50 was “inactive”. In the case of `c1ccc(-c2cn3c(n2)CCc2ccc4cccnc4c2-3)cc1`, the AC50 is reported as “inactive”. With `CN(c1ccc(C(=O)N2CCc3ccccc3C2)cc1)S(C)(=O)=O` the AC50 was “inactive”. With `CC(=O)/C(=N\Nc1ccc(Cl)cc1Cl)Sc1cccc2cccnc12` the AC50 was 7.85 µM (active). In the case of `COc1ccccc1Nc1nc(N)nc(CN(C)C2CCCCC2)n1`, the AC50 is reported as “inactive”. With `O=C(COc1ccccc1F)Nc1nc(-c2ccccn2)cs1` the AC50 was 54.1 µM (active). With `COc1ccc2ccccc2c1CNCc1ccccn1` the AC50 was “inactive”. For `CC(C(=O)Nc1ccc(O)c(C(=O)O)c1)N1C(=O)/C(=C/c2cccs2)SC1=S` (stereo unspecified), the AC50 was “inactive”. In the case of `Oc1ccc(Br)cc1/C=N/Nc1ccccn1`, the AC50 is reported as 56.5 µM (active). In the case of `COc1cc(C2C(C#N)=C(N)Oc3n[nH]c(-c4ccccn4)c32)cc(OC)c1OC` (stereo unspecified), the AC50 is reported as “inactive”. With `CCN(CC)c1ccc(/C=N/NC(=O)c2cnccn2)c(O)c1` the AC50 was “inactive”. In the case of `O=C(CN1C(=O)COc2ccccc21)Nc1ccc(F)cc1`, the AC50 is reported as 13.5 µM (active). With `C[C@@H]1CN([C@H](C)CO)C(=O)Cc2cc(NC(=O)Nc3cccc4ccccc34)ccc2O[C@@H]1CN(C)Cc1ccc(C(=O)O)cc1` the AC50 was “inactive”. For `O=C(N[C@@H]1CC[C@H](CCn2cc(-c3ccccn3)nn2)O[C@@H]1CO)c1ccccc1`, the AC50 was 37.6 µM (active). With `CCN(C(=O)Cc1nc(N)n[nH]1)C1(C(=O)Nc2ccccc2)CCCCC1` the AC50 was “inactive”. In the case of `CCN(CC)CCOc1ccc2c(c1)C(=NNC(=O)c1ccccn1)c1cc(OCCN(CC)CC)ccc1-2`, the AC50 is reported as 69.6 µM (active). For `Cc1c(NC(=O)CSc2cccc3cccnc23)c(=O)n(-c2ccccc2)n1C`, the AC50 was 32.1 µM (active). For `CCn1cc(/C=C2/SC(=S)NC2=O)c(C)n1`, the AC50 was “inactive”. With `O=C(CSc1ccc(-c2ccccn2)nn1)Nc1ccccc1` the AC50 was 10.4 µM (active). For `Cc1ccccc1CSc1nnc(-c2ccccn2)n1N`, the AC50 was “inactive”. For `CCN1CCN(C(c2cccnc2)c2cc(Cl)c3cccnc3c2O)CC1` (stereo unspecified), the AC50 was 23.8 µM (active). In the case of `CCOc1cc(N2CCOCC2)c(OCC)cc1NC(=O)COc1cccc2cccnc12`, the AC50 is reported as 36.5 µM (active). With `Cc1c(CC(=O)NCCCCCC(=O)O)c(=O)oc2cc3occ(-c4ccccc4)c3cc12` the AC50 was “inactive”. With `CC(NC(=O)c1ccco1)C(=O)Nc1nc(-c2ccccn2)cs1` (stereo unspecified) the AC50 was 31.7 µM (active). With `c1ccc(-c2nnc(-c3ccccn3)nc2Nc2nc3ccccc3s2)cc1` the AC50 was 1.9 µM (active). For `CC[C@]1(O)CC2CN(CCc3c([nH]c4ccccc34)[C@@](C(=O)OC)(c3cc4c(cc3OC)N(C=O)[C@H]3[C@@](O)(C(=O)OC)[C@H](OC(C)=O)[C@]5(CC)C=CCN6CC[C@]43[C@@H]65)C2)C1` (stereo partly specified), the AC50 was “inactive”. In the case of `COCCNC(=O)Cn1cc(C(=O)c2cccs2)c2ccccc21`, the AC50 is reported as “inactive”. In the case of `Cc1c(CC(=O)NCC(=O)NCC(=O)O)c(=O)oc2cc3oc4c(c3cc12)CCCC4`, the AC50 is reported as “inactive”. With `Cc1ccc(NC(=O)c2cc(-c3ccccc3)on2)cn1` the AC50 was “inactive”. In the case of `CCN(/N=C/c1ccccc1)c1cc(=O)n(C)c(=O)[nH]1`, the AC50 is reported as “inactive”. For `COC(=O)CC1=NN(c2nc(C)cc(C)n2)C(=O)C1`, the AC50 was “inactive”.
